eIF4E-4G inh – blocks eIF4E binding to eIF4G. hit rate 0.37% among 220,000. inhibition, % at 21.7 µM. AID 782. TR-FRET eIF4E-eIF4GI(517-606) binding, 2 h. P63073+Q04637;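 active = inhibition above about 30%, limit read from the data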;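 note: 0% = full FRET control wells and 100% = background wells lacking eIF4GI fragment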
PABP polyA inh – PABP-poly(A) binding inhibition. PABP-poly(A) RNA binding, fluorescence polarization. AID 2014. calls only at 35 µM. P11940. hit rate 1% among 290,000;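 note: calls also rest on retests at 20 µM and on dose response follow-up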
PABP1 MLLE inh – inhibitors of microRNA-mediated deadenylation, human PABP1 MLLE binding; P11940; GST-MLLE / FITC-PAM2 fluorescence polarization; inhibition, % at 20 µM; hit rate 0.36% among 360,000; in the data active = inhibition above about 35%, passing the limit was not always enough;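 note: plate controls were DMSO wells with GST-MLLE for no effect and wells lacking GST-MLLE protein for full effect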
eIF4H FP inh – inhibitors of RNA binding by human eIF4H. Q15056. hit rate 0.94% among 290,000. eIF4H fluorescence polarization binding assay. inhibition, % at 35 µM;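 note: calls also rest on retests at 20 µM and on dose response follow-up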
14-3-3 Bad inh – disrupts binding of bovine 14-3-3 zeta to phospho-Bad peptide; P63103; TR-FRET 14-3-3zeta/Dy647-pBad peptide displacement, 1 h; inhibition, % at 21.7 µM; hit rate 0.71% among 220,000; AID 781;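 active = inhibition above about 70%, limit read from the data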;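 note: 0% = full 14-3-3 plus peptide FRET controls and 100% = background without 14-3-3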
Target sequence (P63103 whole entry, looked up): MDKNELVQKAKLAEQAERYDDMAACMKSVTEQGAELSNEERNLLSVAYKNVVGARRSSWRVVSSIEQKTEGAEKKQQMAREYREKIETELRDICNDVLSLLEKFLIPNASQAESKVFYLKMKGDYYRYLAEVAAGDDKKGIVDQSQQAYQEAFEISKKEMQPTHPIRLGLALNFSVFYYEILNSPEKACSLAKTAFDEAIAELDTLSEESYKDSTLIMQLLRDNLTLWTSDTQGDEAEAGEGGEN
Active calls of the source: *; [ ] = dose if it differs, or a comment. A selection: hits, their analogues and other compounds. The true share with any hit is near 1.9%. Unless noted, the rule behind the calls is not given here.

What do the screens show for `CC1CCN(C(C)C(=O)Nc2ccccc2-c2ccccc2)CC1` (centres undefined)?
eIF4E-4G inh: 26.0; PABP polyA inh: inactive; PABP1 MLLE inh: -2.4; eIF4H FP inh: 0.3; 14-3-3 Bad inh: 84.7*

What do the screens show for `COC(=O)c1ccc2c(=O)n(NC(C)=O)c(=S)[nH]c2c1`?
eIF4E-4G inh: -6.4; PABP polyA inh: inactive; PABP1 MLLE inh: 21.5; eIF4H FP inh: -3.2; 14-3-3 Bad inh: -11.2

What do the screens show for `Cc1ccc(OCC(=O)Nc2nnc(S(=O)(=O)N3CCCCC3)s2)cc1`?
PABP polyA inh: active; PABP1 MLLE inh: -57.7; eIF4H FP inh: 83.0*

Results for O=C(Nc1cccc(S(=O)(=O)N2CCCCCC2)c1)c1ccc2c(c1)OCO2 ?
eIF4E-4G inh: -3.2; PABP polyA inh: inactive; PABP1 MLLE inh: 8.0; eIF4H FP inh: -6.8; 14-3-3 Bad inh: 77.7*

What do the screens show for `CCn1c(=N)c(S(=O)(=O)c2ccc(Cl)cc2)cc2c(=O)n3ccccc3nc21`?
eIF4E-4G inh: -3.4; PABP polyA inh: active; eIF4H FP inh: 83.1*; 14-3-3 Bad inh: -3.3

How did CCOC(=O)c1c(/N=C/N(C)C)sc(/C=N/Nc2ccccc2)c1-c1ccccc1Cl do in these assays?
eIF4E-4G inh: -5.1; PABP polyA inh: active; PABP1 MLLE inh: -23.2; eIF4H FP inh: -9.1; 14-3-3 Bad inh: -9.7

What do the screens show for `COc1cc2c(cc1NC(=O)Nc1ccc(F)cc1)oc1ccccc12`?
eIF4E-4G inh: 1.0; PABP polyA inh: active; PABP1 MLLE inh: 1.5; eIF4H FP inh: 91.9*; 14-3-3 Bad inh: 1.7

Results for N/N=C(/Cc1nc2ccccc2[nH]1)c1ccc([N+](=O)[O-])cc1 ?
eIF4E-4G inh: -2.2; PABP polyA inh: inactive; PABP1 MLLE inh: -5.5; eIF4H FP inh: 7.0; 14-3-3 Bad inh: 1.0

Results for COCCCNC(=O)/C(C#N)=c1\s/c(=C\c2ccccc2OC(F)F)c(=O)n1CCCOC ?
eIF4E-4G inh: 3.3; PABP polyA inh: inactive; PABP1 MLLE inh: -8.1; eIF4H FP inh: 54.7*; 14-3-3 Bad inh: 4.3

How did N=c1c(S(=O)(=O)c2ccc(Br)cc2)cc2c(=O)n3ccccc3nc2n1Cc1ccco1 do in these assays?
PABP polyA inh: active; PABP1 MLLE inh: -30.6; eIF4H FP inh: 96.5*

How did COC(C[C@H](O)[C@H](C)[C@H](O)COCc1ccccc1)OC do in these assays?
eIF4E-4G inh: 79.0*; PABP polyA inh: inactive; PABP1 MLLE inh: 3.8; eIF4H FP inh: 5.3; 14-3-3 Bad inh: 1.2

What do the screens show for `CCCCCCCCCC[N+](C)(C)CC/C=C1/c2ccccc2Sc2ccc(Cl)cc21`?
PABP polyA inh: inactive; PABP1 MLLE inh: 7.7; eIF4H FP inh: 25.3

How did Oc1ccc(NCc2ccccc2OCc2ccccc2)cc1 do in these assays?
eIF4E-4G inh: 6.6; PABP polyA inh: active; PABP1 MLLE inh: -7.8; eIF4H FP inh: 87.8*; 14-3-3 Bad inh: -12.5

Results for CCOC(=O)c1cc2c(=O)n3cccc(C)c3nc2n(C)c1=N ?
eIF4E-4G inh: 1.8; PABP polyA inh: active; eIF4H FP inh: 95.9*; 14-3-3 Bad inh: 5.2

What do the screens show for `O=C(c1ccc(F)cc1)C1CCN(C(=S)Nc2ccc(F)cc2)CC1`?
PABP polyA inh: inactive; PABP1 MLLE inh: -103.4; eIF4H FP inh: 4.6

Results for Cc1cc(C)n2nc(C(=O)Nc3ccc4c(c3)CCC4)nc2n1 ?
eIF4E-4G inh: 1.4; PABP polyA inh: inactive; PABP1 MLLE inh: -16.0; eIF4H FP inh: 2.1*; 14-3-3 Bad inh: 0.5

What do the screens show for `CN(Cc1ccccc1)S(=O)(=O)c1ccc(NC(=S)NC(=O)C2CCCCC2)cc1`?
eIF4E-4G inh: 1.2; PABP polyA inh: inactive; PABP1 MLLE inh: 20.5; eIF4H FP inh: -17.7; 14-3-3 Bad inh: -0.5

How did COc1cc(OC)cc(C(=O)N2CCN(C3CCN(Cc4ccccc4)CC3)CC2)c1 do in these assays?
eIF4E-4G inh: 7.2; PABP polyA inh: inactive; PABP1 MLLE inh: 5.2; eIF4H FP inh: -3.6; 14-3-3 Bad inh: 72.7*

Results for Nc1c(C(=O)Nc2nc3ccccc3s2)sc2nc(-c3cccs3)ccc12 ?
eIF4E-4G inh: 13.1; PABP polyA inh: inactive; PABP1 MLLE inh: 15.1; eIF4H FP inh: 43.8; 14-3-3 Bad inh: 96.1*[fluorescence artefact?]

Results for CC(C)CN(CC(C)C)C1=N/C(=C\c2ccco2)C(=O)N1c1ccccc1 ?
eIF4E-4G inh: 1.2; PABP polyA inh: active; PABP1 MLLE inh: -49.8; eIF4H FP inh: 69.2; 14-3-3 Bad inh: -6.6

How did O=C(NC(NC(=S)Nc1ccc(Cl)cc1Cl)C(Cl)(Cl)Cl)c1cccc([N+](=O)[O-])c1 (centres undefined) do in these assays?
eIF4E-4G inh: -12.7; PABP polyA inh: inactive; PABP1 MLLE inh: 24.5; eIF4H FP inh: -5.6; 14-3-3 Bad inh: -17.8

What do the screens show for `Cc1cc(=O)c2cc3nc(-c4cccnc4)oc3c(Br)c2o1`?
eIF4E-4G inh: 9.9; PABP polyA inh: active; eIF4H FP inh: 97.0*; 14-3-3 Bad inh: 28.1

What do the screens show for `Cc1cc2nc(C3CCCN(C(=O)NCc4ccccc4)C3)[nH]c2cc1C` (centres undefined)?
eIF4E-4G inh: 5.8; PABP polyA inh: inactive; PABP1 MLLE inh: -7.7; eIF4H FP inh: -12.2; 14-3-3 Bad inh: 75.5*

How did COc1ccc(C(=O)NC(=S)Nc2ccc(Cc3ccncc3)cc2)cc1 do in these assays?
eIF4E-4G inh: -1.1; PABP polyA inh: inactive; PABP1 MLLE inh: 4.6; eIF4H FP inh: -8.0; 14-3-3 Bad inh: 80.7*

What do the screens show for `CC(C)N(Cc1ccccc1)C(=S)NC(=O)C1(C)CC1(Cl)Cl` (centres undefined)?
eIF4E-4G inh: -1.6; PABP polyA inh: inactive; PABP1 MLLE inh: 18.5; eIF4H FP inh: 2.6; 14-3-3 Bad inh: -5.4

How did N=c1c(S(=O)(=O)c2ccc(Cl)cc2)cc2c(=O)n3ccccc3nc2n1CC1CCCO1 (centres undefined) do in these assays?
PABP polyA inh: inactive; PABP1 MLLE inh: 1.3; eIF4H FP inh: -5.8

Results for O=c1oc(-c2cccnc2)nc2ccccc12 ?
eIF4E-4G inh: -5.2; PABP polyA inh: inactive; PABP1 MLLE inh: -2.1; eIF4H FP inh: 5.2; 14-3-3 Bad inh: -5.9

What do the screens show for `O=C(c1cccnc1)N1CCN(Cc2cccc(F)c2)CC1`?
eIF4E-4G inh: 20.3; PABP polyA inh: inactive; PABP1 MLLE inh: 7.7; eIF4H FP inh: 8.8; 14-3-3 Bad inh: 75.5*

What do the screens show for `O=C(NC(=S)Nc1ccc(S(=O)(=O)Nc2nccs2)cc1)c1ccccc1`?
eIF4E-4G inh: 1.6; PABP polyA inh: inactive; PABP1 MLLE inh: 39.0*; eIF4H FP inh: -1.2; 14-3-3 Bad inh: -4.8

Results for CCN1CCN(CCNC(=O)c2cc(Cl)c(NC(=O)C3=C(C)OCCS3)cc2OC)CC1 ?
PABP polyA inh: inactive; PABP1 MLLE inh: -9.8; eIF4H FP inh: 4.3

Results for Nc1nnc(CC(=O)N/N=C/c2ccc(-c3cccc(C(=O)O)c3)o2)s1 ?
eIF4E-4G inh: -4.0; PABP polyA inh: inactive; PABP1 MLLE inh: 0.4; eIF4H FP inh: 76.0*; 14-3-3 Bad inh: 4.5

How did Cc1ccccc1NC(=O)c1sc2nc3c(c(-c4ccco4)c2c1N)CCC3 do in these assays?
eIF4E-4G inh: -1.8; PABP polyA inh: active; PABP1 MLLE inh: 13.8; eIF4H FP inh: 88.0*; 14-3-3 Bad inh: -2.8

Source: PubChem
